# Test results from PubChem BioAssay (NCI).
# Compounds without any hit were thinned out: in the full panel of roughly 83,000, 20% have a hit.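 Single-concentration screen, 48 h exposure, 96-well plates. Endpoint: percent growth. Below 10 = active.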 A number with no mark means an inactive call. Active and inactive are the calls of the source.
# Columns and labels:
# Assay in all cases: NCI-60 one-dose screen, 48 h (100 = growth as untreated, 0 = no growth, -100 = all killed)
# Conditions in all cases: 10 µM unless noted
# SN12C renal = tested on: SN12C renal
# UO-31 renal = tested on: UO-31 renal
# ACHN renal = tested on: ACHN renal
# CAKI-1 renal = tested on: CAKI-1 renal
# A498 renal = tested on: A498 renal
# CCRF-CEM leukemia = tested on: CCRF-CEM leukemia
# MOLT-4 leukemia = tested on: MOLT-4 leukemia
# SR leukemia = tested on: SR leukemia
# RPMI-8226 leukemia = tested on: RPMI-8226 leukemia
# OVCAR-8 ovarian = tested on: OVCAR-8 ovarian
# OVCAR-5 ovarian = tested on: OVCAR-5 ovarian
# OVCAR-4 ovarian = tested on: OVCAR-4 ovarian
# SK-OV-3 ovarian = tested on: SK-OV-3 ovarian
# IGROV1 ovarian = tested on: IGROV1 ovarian
# OVCAR-3 ovarian = tested on: OVCAR-3 ovarian
# HS 578T breast = tested on: HS 578T breast
# NCI/ADR-RES ovarian = tested on: NCI/ADR-RES ovarian
# EKVX NSCLC = tested on: EKVX NSCLC
SMILES,growth (SN12C renal),growth (UO-31 renal) [%],growth (ACHN renal),growth (CAKI-1 renal) [%],growth (A498 renal),growth (CCRF-CEM leukemia),growth (MOLT-4 leukemia),growth (SR leukemia),growth (RPMI-8226 leukemia) [%],growth (OVCAR-8 ovarian),growth (OVCAR-5 ovarian),growth (OVCAR-4 ovarian),growth (SK-OV-3 ovarian) [%],growth (IGROV1 ovarian) [%],growth (OVCAR-3 ovarian),growth (HS 578T breast),growth (NCI/ADR-RES ovarian) [%],growth (EKVX NSCLC) [%]
Cc1ccc(NC(=O)c2sc3nc4c(cc3c2N)C(=O)CCC4)cc1,87.8%,84.8,89.9%,56.6,-3.97% (active),70.9%,95.9%,63.1%,93.4,98.3%,78.6%,106%,37.5,95.9,133%,107%,98.2,–
COc1cc(/C=C/c2cc(/C=C/c3ccc(O)c(OC)c3)n(C(=O)Cc3ccccc3)n2)ccc1O,9.07% (active),–,5.4% (active),20.9,-9.09% (active),0.172% (active),1.08% (active),4.44% (active),–,-17% (active),-18.7% (active),7.27% (active),–,11.4,1.55% (active),9.84% (active),21.7,–
CCCCOP(=O)(OCCCC)C(C(=O)OCC)C(CC(=O)OCC)C(=O)OCC (centres undefined),100%,–,93.2%,98.4,97.8%,–,109%,128%,–,106%,100%,–,105,112,123%,108%,113,–
CC(=O)Nc1c(Cl)cc2c(c1Cl)Cc1cc([N+](=O)[O-])ccc1-2,97.1%,86.3,79.5%,–,88.8%,57.2%,85%,70%,–,–,117%,81.2%,84.4,117,72%,34.6%,94.8,42.2
